The text below walks through data of PubChem BioAssay AID463190 (Sanford-Burnham Center for Chemical Genomics, 2010).

The structures appear in SMILES notation. The whole screen tested about 330,000 compounds, of which about 7,300 (2.2%) were called active. The sample as a whole holds a higher share of actives than the screen did. A number with no mark means an inactive call.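 How the source made its calls: active means inhibition of at least 40%; inactive means the rest.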

The assay is described as follows: growth inhibition of tim10-1 ts yeast – luminescence, uHTS, primary screen (AID 463190).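 Further: mutant grown at 25 °C; 0% = DMSO wells with yeast and 100% = wells holding no yeast.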 As to conditions: S. cerevisiae tim10-1 ts strain growth, BacTiter-Glo, 24 h; at 20 µM; hits give high values.
On to `O=c1nc(N2CCOCC2)nc2n1CCO2`, for which the inhibition was -13.4%.

As for `Cc1occc1-c1nnc(SCC(=O)NC2(C#N)CCCC2)n1C`, the inhibition is -2.1%.

As to `O=C(Nc1ccc(F)cc1)C1CCN(C(=O)c2ccc([N+](=O)[O-])cc2)CC1`, the inhibition is 2.2%.

Take `COC(C(=O)NCc1ccccc1C)c1ccccc1` (stereo not given): the inhibition was -2.01%.

As to `CCOC(=O)c1ccccc1CN1C(=O)c2ccccc2S1(=O)=O`, the inhibition was 43.5% (active).

For `O=C(O)COc1ccc(-c2nccc(-c3cccs3)n2)cc1`, the inhibition is 10.2%.

`O=C(CCc1ccccc1F)N1CCN(c2ccccc2)CC1`: the inhibition is 6.47%.

As to `Cc1cc(C)cc(OCC(=O)NNC(=O)CCN2C(=O)c3ccccc3C2=O)c1`, the inhibition is 9.29%.

In the case of `O=C(O)c1ccn(COc2ccc(Br)cc2)n1`, the inhibition was -4%.

In the case of `CCc1cc(C(N)=O)c(NC(=O)c2ccc(OC)cc2)s1`, the inhibition was 45.5% (active).

For the compound `CCCN=C1N(C)C[C@@H]2[C@@H]3C(=O)N(Cc4ccccc4)C(=O)[C@@H]3[C@](C)(C(=O)OC)N12`, the inhibition was 0.857%.

With `CC(=NNC(=O)c1ccc2nc[nH]c2c1)c1ccc(Br)cc1`, the inhibition is 9.94%.

On to `O=C1CCCc2c1[nH]c1ccc(Br)cc21`, for which the inhibition is 13.5%.

`CC(C)CNC(=S)Nc1ccc(F)cc1`: the inhibition was 0.34%.

Turning to `COc1ccc(CCC(=O)c2ccc(OC)cc2)cc1`, the inhibition is 5.98%.

For the compound `O=c1c2ccccc2nc(N/N=C/c2ccccc2)n1O`, the inhibition is 12.3%.

For the compound `COc1cccc(Cn2cnc3c([N+](=O)[O-])c(C)c(C)cc32)c1`, the inhibition is 41% (active).

Regarding `CN(CC(=O)Nc1cccc(F)c1)C(=O)C1CSC2(C)CCC(=O)N12` (stereo not given), the inhibition was 2.74%.

As for `COc1ccc(OC)c(-c2c(=O)n(OCc3ccccc3Br)c3ccccc3[n+]2[O-])c1`, the inhibition was 47.1% (active).

As to `COc1ccc(/C(N)=N/OC(=O)Cc2ccccc2)cc1`, the inhibition was 46.5% (active).

Regarding `NS(=O)(=O)c1ccc(CCNC(=S)Nc2ccc(S(N)(=O)=O)cc2)cc1`, the inhibition is 8.83%.

Take `Cn1nc(C(F)(F)F)c(C(=O)Nc2cccc(C(F)(F)F)c2)c1SCc1ccc(Cl)cc1`: the inhibition is 36%.

For the compound `O=C(Cn1nc(Cc2cccnc2)c2ccccc2c1=O)NCC1COc2ccccc2O1` (stereo not given), the inhibition is 14.3%.

`Cc1ccc(-n2nc(C)c(/C=N/NC(=O)c3cccs3)c2Cl)cc1`: the inhibition is -6.6%.

Take `CCOC(=O)C1CCN(C(=O)COc2cccc3ccccc23)CC1`: the inhibition is 6.37%.

As a reminder, the inhibition is the relative decrease from the control value, in per cent.
